Our source for the growth inhibition values is PubChem BioAssay (NCI).

Compounds without any hit were thinned out: in the full panel of roughly 79,000, 15% have a hit. A number with no mark means an inactive call. No stated cut-off is given here; in the data, active means growth inhibition above about 70%; inactive means the rest.

A short description of this experiment: NCI Yeast Anticancer Drug Screen. Data for the cln2 rad14 strain (AID 165).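 Further: 0% = growth equal to vehicle treated cultures.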 The following applies: S. cerevisiae cln2 rad14 strain, at 50.0 µM, active compounds read high. Put shortly:
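Test compounds were added to cln2 rad14 yeast cultures; inhibition of growth was then determined by comparison with vehicle treatment.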
In the case of `OCC(CN1CCCCC1)(CN1CCCCC1)CN1CCCCC1`, the growth inhibition is -7.05%. As to `Cc1ccccc1NCC#N`, the growth inhibition was -15.2%. The figure for `O=C1c2ccccc2C(=O)N1CCc1ccccn1` is -27.1%; for `O=C(N/N=C/c1ccc(Cl)cc1)c1cc(-c2ccccc2)nc2ccccc12` it is 21.7%; for `CCN(c1ccc(Br)cc1)c1ccc(Br)cc1` it is -7.75%. Consider `COc1ccc(C(=O)c2ccccc2C(=O)c2ccc(OC)cc2)cc1`, for which the growth inhibition is -37.8%. The figure for `COc1ccc(NC(=O)c2cccc([N+](=O)[O-])c2)cc1` is 1.8%; for `OCC(O)C(O)C(O)C(O)CN=Cc1ccccc1O` (stereo not given) it is 2.8%; for `CC1CC(C)SC(C)S1` (stereo not given) it is -87.4%.

Turning to `CC(=O)Oc1ccc2cc(Br)ccc2c1N(C(C)=O)C(C)=O`, the growth inhibition was -66.5%.

Consider `C/C(=N\NC(=O)c1cccnc1)c1cccc(/C(C)=N/NC(=O)c2cccnc2)n1.CC(=O)[O-].CC(=O)[O-].[Zn+2]`, for which the growth inhibition is -15.2%. The same measure for `Cc1ccc2nc(N)nc(N)c2c1`: 3.25%; for `CC(=O)Nc1ccc(S(=O)(=O)CO)cc1`: 6.55%; for `COc1ccc(C(=O)c2ccccc2)c(OC(=O)Nc2ccc(Cl)cc2)c1`: 3.8%. Turning to `CC1(n2nc(-c3ccccc3)n(-c3ccccc3)c2=O)CSC1`, the growth inhibition is -15.9%. The same measure for `O=C(O)c1ccc(Nc2nc3ccccc3nc2C(=O)O)cc1`: 7.05%. The same measure for `CCOC(=O)C(C(=O)OCC)(C(=O)C(F)(F)C(F)(F)C(F)(F)C(F)(F)C(=O)C(C(=O)OCC)(C(=O)OCC)c1ccccc1)c1ccccc1`: -10.6%. The figure for `COC1/C=C\C=C(/C)C(=O)Nc2cc3nc4cccc(Br)c4oc-3c(c2=O)CC(C)CC(OC)C(O)C(C)/C=C(\C)C1OC(N)=O` (stereo not given) is 21.9%; for `O=C1CC(NC(=O)c2ccccc2)C(=O)O1` (stereo not given) it is -31.1%. Regarding `Cc1ccc2c(N(C)C)cc(N(C)C)nc2c1C`, the growth inhibition was -48%. The same measure for `CC1(C)C2CCC(OC(=O)c3ccc([N+](=O)[O-])cc3)C1C2` (stereo not given): -8.1%; for `O=CSC(=Nc1ccc(Cl)cc1)NC(=O)COc1ccc(Cl)cc1`: -22.4%; for `CN(C)c1ccc(N=Nc2ccc(C(C)(C)C)cc2)cc1`: -3.1%.

As for `O=C(O)c1cccc(-n2cnc3c(=O)[nH]cnc32)c1`, the growth inhibition is -9.15%.

`N#CC1(C#N)C(c2ccccc2)C=CC12OCCCO2` (stereo not given): the growth inhibition is 32%. The same measure for `CCCC1(C(OC)OC)NC(=O)N(Cc2ccccc2)C1=O` (stereo not given): -19.7%. Take `Cc1cc2[nH]c(=O)c(=O)[nH]c2cc1C`: the growth inhibition was 17.7%. Take `COc1ccc(I)cc1`: the growth inhibition is -2.2%. The figure for `c1ccc(CN2COc3ccc4c5c(ccc4c3C2)OCN(Cc2ccccc2)C5)cc1` is -21.6%; for `CCCCCC#CC(=O)OC` it is 9.95%; for `Nc1nc([O-])c([I+]c2ccccc2)c(=O)[nH]1` it is -8.5%. As for `Cc1[nH]c(-c2ccccc2)c2nc(N(C)C)oc(=O)c12`, the growth inhibition is 10.5%. The same measure for `CN1CCCC1c1cccnc1.O=C(O)c1ccccc1O.O=C([O-])c1ccccc1[OH2+].O=C([O-])c1ccccc1[OH2+].O=C([O-])c1ccccc1[OH2+].[Mn+2]` (stereo not given): -29.6%; for `Cc1cc2c(c(C(=O)NCCC(=O)N[C@@H](C)C(=O)OCc3ccccc3)c1)Oc1c(cc(C)cc1C(=O)NCCC(=O)N[C@@H](C)C(=O)OCc1ccccc1)S2`: 28.8%. For the compound `C=CC(C)(C)/C=C/C=O`, the growth inhibition is 5.65%. In the case of `CCCCSc1nc2c(=O)n(C)c(=O)n(C)c2n1C`, the growth inhibition is -5.7%. Take `O=C(O)c1cccc(/C=N/O)c1O`: the growth inhibition is -10.5%.

With `N#CC1=C(c2ccccc2)C(=C2Nc3ccccc3N2)C2S/C(=C\c3ccccc3)C(=O)N2C1=N` (stereo not given), the growth inhibition is -31.1%.

As for `CCc1ccc(/C(C#N)=C/c2ccc(N(C)CCC#N)cc2)cc1`, the growth inhibition is 5%.

Turning to `Nc1ccc2c(c1)C1C(C3C2C2(Cl)C(Cl)=C(Cl)C3(Cl)C2(Cl)Cl)C2(Cl)C(Cl)=C(Cl)C1(Cl)C2(Cl)Cl` (stereo not given), the growth inhibition was 24.1%.
